From PubChem
An excerpt weighted towards active compounds, which were near 14% of everything screened.
Sm TGR block = inhibitors of Schistosoma mansoni thioredoxin glutathione reductase. purified TGR, DTNB reduction, TNB absorbance 405 nm. hit rate 3% among 360,000. Potency, µM (highest dose often 114 µM), most hits filed as inhibitors; note: nearly all actives have a fitted effect of over 60% in size
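First, TGR (20 nM dispensed) and NADPH were mixed with compound. Second, a 15 min room-temperature incubation followed. Third, further NADPH and then DTNB were added to start the reaction. Finally, TNB absorbance was monitored kinetically.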
Pf growth 96h = P. falciparum growth inhibition at 96 hours | P. falciparum luciferase reporter growth, 96 h | Potency, µM (series often up to 28.7 µM), most hits filed as inhibitors | hit rate 6.9% among 320,000
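Delayed-death screen, second-generation endpoint: infected erythrocytes, 2% hematocrit, 0.05% parasitemia final; 96 hours at 37 C, 5% CO2; luciferase detection reagent; luminescence decrease equals reduced growth.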
Pf growth 48h = inhibits P. falciparum growth in the first generation, 48 h; Potency, µM (titrated, usually from 28.7 µM), actives largely listed as inhibitors; hit rate 5.9% among 310,000; P. falciparum luciferase growth in erythrocytes, 48 h; AID 504832
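Here the parasites carry a stable luciferase gene and grow inside erythrocytes in Albumax-based RPMI medium with compound for one erythrocytic cycle. Activity is scored as loss of luminescent signal.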
Giardia FBPA inh = blocks Giardia fructose-bisphosphate aldolase activity; A8B2U2; purified Giardia FBPA; Potency, µM (top dose mostly 59.6 µM), usual class: inhibitors; hit rate 0.71% among 290,000; AID 2451; note: nearly all actives have a fitted effect of over 55% in size
Target sequence (A8B2U2 whole entry, looked up): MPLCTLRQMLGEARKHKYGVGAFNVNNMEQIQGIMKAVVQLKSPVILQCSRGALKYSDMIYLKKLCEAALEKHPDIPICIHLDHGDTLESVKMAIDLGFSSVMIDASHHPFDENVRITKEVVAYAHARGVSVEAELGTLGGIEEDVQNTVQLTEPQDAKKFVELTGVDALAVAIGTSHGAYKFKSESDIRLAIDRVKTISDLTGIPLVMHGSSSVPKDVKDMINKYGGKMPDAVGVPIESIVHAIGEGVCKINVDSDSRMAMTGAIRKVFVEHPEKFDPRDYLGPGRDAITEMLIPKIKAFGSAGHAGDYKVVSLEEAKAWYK
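40 nM FBPA preincubated 10 min at RT with compound (up to 57.5 uM final), then substrate plus GAPDH/TPI/NAD/arsenate coupling and diaphorase/resazurin added. Fluorescence read after 20 min at RT, 525/598 nm.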
HCMV inh = blocks human cytomegalovirus replication | HFF cells, HCMV-luciferase reporter, 72 h; stronger effect = lower value | activity change, negative = inhibition, % at 57.5 µM | hit rate 4.5% among 410,000 | AID 1259415; in the data active = activity change below about -60%; inconclusive = no clear call, values can overlap the other calls; inactive = above about -39%
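Steps: HFFs plated, 16 h 37C; compounds added; HCMV-luciferase added to MOI 1 PFU/cell; 72 h 37C; OneGlo reagent, 5 min room temperature; luminescence read, normalized to controls.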
Each line names hits and unclear results; the compound was inactive in the other large screens. Unless noted, calls come from the whole dose curve; as a rule, active = well fitted curve in the direction sought with a large enough effect; inconclusive = small, poorly fitted or top-dose-only effect, or another doubt; inactive = no such curve, though single readings can be large; an effect the other way counts as inactive or inconclusive.

COc1ccc(C(=O)CC2OC(=O)c3ccccc32)cc1OC (centres undefined)	Pf growth 96h inconclusive, Pf growth 48h inconclusive
CCC(=O)Nc1nc(C)c(-c2csc(Nc3ccc(C(=O)O)cc3)n2)s1	Giardia FBPA inh inconclusive
Cn1c(=O)c2c(nc(CN3CCN(C(=O)c4ccco4)CC3)n2Cc2ccccc2F)n(C)c1=O	Sm TGR block inconclusive, Pf growth 96h 1.47µM (no result: Pf growth 48h)
O=C(CNC(=O)c1ccccc1F)OCC(=O)N1CCCCC1	HCMV inh -62
COc1ccc(Cl)cc1N(CC(=O)NC(C)(C)C)S(=O)(=O)c1ccc(C)c([N+](=O)[O-])c1	Pf growth 48h inconclusive, HCMV inh -76
CC1=C(C#N)C(C)(C)C(C#N)=C(C)N1	none (no result: Sm TGR block, Pf growth 96h, Pf growth 48h, Giardia FBPA inh)
O=C(/C=C/c1ccc(S(=O)(=O)N2CCOCC2)cc1)N1CCN(c2ccc(F)cc2)CC1	Sm TGR block inconclusive, Pf growth 96h inconclusive, Pf growth 48h 7.4µM, HCMV inh -63
CCOc1cc(/C=C2\C(=O)N(Cc3ccc(C)cc3)C(C)=C2C(=O)OC)ccc1O	Sm TGR block 22µM, Pf growth 48h inconclusive
CN1C(=O)C(C2(O)C(=O)N(Cc3ccccc3)c3ccccc32)c2ccccc21 (centres undefined)	none (no result: Sm TGR block, Pf growth 96h, Pf growth 48h, Giardia FBPA inh)
COc1ccc(CCN2C(=O)c3[nH]nc(-c4ccccc4O)c3C2c2cccc(Cl)c2)cc1 (centres undefined)	Pf growth 96h 1.9µM, Pf growth 48h 3.3µM, HCMV inh inconclusive
CC(C(=O)Nc1ccc([N+](=O)[O-])cc1Cl)N1CCN(S(=O)(=O)c2cccs2)CC1 (centres undefined)	Pf growth 96h inconclusive, Pf growth 48h 12µM, HCMV inh inconclusive (no result: Giardia FBPA inh)
COc1cc(C2c3c(-c4ccccc4O)n[nH]c3C(=O)N2Cc2ccncc2)ccc1O (centres undefined)	none (no result: Pf growth 96h, Pf growth 48h, Giardia FBPA inh)
COc1cccc(C(=O)NCC(=O)N2CCN(c3ccc(C(F)(F)F)cn3)CC2)c1	Pf growth 48h inconclusive, HCMV inh inconclusive (no result: Giardia FBPA inh)
CC(C)C[C@H](NC(=O)N1CCn2c1nc1ccccc12)C(=O)N[C@H](Cc1ccccc1)C(=O)O	Pf growth 96h inconclusive
Fc1ccccc1NC(=S)N1CCOCC1	HCMV inh inconclusive
O=C(Nc1ccc(N2CCOCC2)cc1)c1ccc([N+](=O)[O-])cc1	none
Cc1ccc(S(=O)(=O)N2CCN(C(=O)CN3CCCSc4ccccc43)CC2)cc1	Pf growth 96h inconclusive, Pf growth 48h inconclusive (no result: Giardia FBPA inh)
COc1cc(OC)cc(N(C(=O)c2snc(C(N)=O)c2N)C(C(=O)NCC2CCCO2)c2ccc(C)o2)c1 (centres undefined)	Pf growth 48h 4.7µM
O=[N+]([O-])c1cc(S(=O)(=O)C(F)(F)F)ccc1Sc1nc2ccccc2s1	Sm TGR block 14µM, Pf growth 96h 9.3µM, Pf growth 48h inconclusive
CN(CC(=O)Nc1ccccc1Cl)C(=O)COC(=O)c1nc(Cl)c(Cl)c(Cl)c1Cl	Sm TGR block 18µM
O=c1cc(-c2ccc(Cl)cc2)[nH]c2ccccc12	Pf growth 96h 2.1µM, Pf growth 48h 1.5µM (no result: HCMV inh)
O=C(c1ccc(NS(=O)(=O)c2cccc(F)c2)cc1)N1CCCCC1	HCMV inh -73 (no result: Giardia FBPA inh)
CCC(C)NC(=O)c1ccc(CSCc2ccccc2Cl)o1 (centres undefined)	Pf growth 48h 7.4µM
N#CC1=C(N)Oc2cc(N)ccc2C1c1cccnc1 (centres undefined)	none
CCOC(=O)CSC1=C(C#N)C(c2ccco2)C(C(=O)Nc2cccc(C(F)(F)F)c2)=C(C)N1 (centres undefined)	Sm TGR block inconclusive, Pf growth 48h 10µM
COCCN(Cc1ccccc1)C(=O)c1cc(-c2ccc(OC)c(OC)c2)nc2ccccc12	Pf growth 96h inconclusive, Pf growth 48h 9.3µM (no result: Giardia FBPA inh)
COc1ccc(C(=O)N2CCC(n3nccc3NC(=O)C3CC3)CC2)cc1F	Pf growth 48h inconclusive
COC(=O)N1CCc2c(sc(NC(=O)C3COc4ccccc4O3)c2C(N)=O)C1 (centres undefined)	Pf growth 96h inconclusive, Pf growth 48h 15µM, HCMV inh inconclusive (no result: Giardia FBPA inh)
CN(C)c1ccc(/C=N/NC(=S)NCc2ccccc2)cc1	Pf growth 96h 12µM, Pf growth 48h inconclusive
Cc1ccc(NC(=O)Cn2c(-c3cncs3)nc3ccccc32)cc1Br	none (no result: Pf growth 96h, Pf growth 48h, Giardia FBPA inh)
COc1cc(/C=C2\C(=O)ON=C2c2ccccc2)cc(Cl)c1O	Sm TGR block 7.1µM
COc1ccc(OC)c(Cc2nnc(CCC(=O)NC3C4CC5CC(C4)CC3C5)o2)c1 (centres undefined)	Pf growth 48h 10µM
O=C(CC1SC(=O)N(c2ccccc2)C1=O)Nc1ccc(Br)cc1 (centres undefined)	Sm TGR block 3.2µM
CS(=O)(=O)N(CC(=O)N1CCCC1)Cc1ccc(Cl)cc1	none
C=CC(=O)NC(C)(C)CCN1CCOCC1	Pf growth 48h 0.93µM
COc1ccc(-c2cc(C3CCNCC3)[nH]n2)cc1	Sm TGR block 45µM, Pf growth 96h 2.3µM, Pf growth 48h 2.6µM
